A selection: hits, their analogues and other compounds. The true share with any hit is near 3.1%.
EWS-Fli block – inhibitors of EWS/Fli oncoprotein transcriptional activity. A673 NR0B1-luciferase reporter, viability-normalised. inhibition, % at 12.6 µM. 350,000 compounds, 0.67% hits. AID 651661;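 active means mean inhibition of at least 50% after viability correction, with every replicate also passing that limit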;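 further: firefly luciferase signal divided by Alamar Blue viability fluorescence both relative to DMSO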
LGR2 antag – Drosophila LGR2 receptor signaling inhibition; HEK293 LGR2, CRE-luciferase, bursicon-stimulated, 4 h; inhibition, % at 9.99 µM; 380,000 compounds, 0.35% hits;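 active means drop in luminescence signal, shown as inhibition above about 50% in the replicate tests, limit read from the data, passing the limit was not always enough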;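 further: agonist challenge used bursicon conditioned medium at about half maximal strength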
TWEAK Fn14 block – TWEAK-Fn14 signaling inhibition | TWEAK-stimulated Fn14 reporter cells, luciferase luminescence, 8 h | inhibition, % at 10 µM | 360,000 compounds, 2% hits; in the data active means inhibition above about 50%
LMP1 NFkB inh – Epstein-Barr LMP1 NF-kappaB reporter inhibition. LMP1-induced NF-kappaB luciferase reporter cells, luminescence. inhibition, % at 12.5 µM. 350,000 compounds, 0.69% hits. AID 504558; in the data active means inhibition above about 41%;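 further: 0% = neutral control wells and 100% = reference inhibitor control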
PAX8 reporter – PAX8 transcriptional activity inhibition | RMG-I TPO-luciferase reporter, SteadyGlo, 24 h | inhibition, % at 12.6 µM | 360,000 compounds, 1.2% hits;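 active means mean replicate inhibition at least 60% with every replicate also reaching 60%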;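 further: luciferase light reporting Pax8 driven TPO promoter activity; plate controls were median of neutral control wells for no effect and mitoxantrone controls for full effect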
TROY NFkB inh – blocks TROY-dependent signaling in reporter cells; inhibition, % at 10 µM; Q293 LMP1-TROYcd NF-kB luciferase reporter, 4 h; 360,000 compounds, 0.98% hits;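 active means compounds whose plate-normalised and pattern-corrected inhibition of the luciferase reporter signal at the single screening dose is 50% or more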
The depositor's hits bear a star; ? = inconclusive; . = not tested or not shown; ! = repeats disagree.

SMILES	EWS-Fli block	LGR2 antag	TWEAK Fn14 block	LMP1 NFkB inh	PAX8 reporter	TROY NFkB inh
Cc1ccc(C)c(CSC2=NCCN2C(=O)Cc2ccc([N+](=O)[O-])cc2)c1	-3	-7	-12	9	95*	5
CN(C)CCNc1ccc(CO)c2oc3ccc(O)cc3c(=O)c12	55*	32	-53	-6	.	-26
COc1ccc(C(=O)N/N=C/c2ccc(OC(=O)c3cccs3)cc2)cc1	-3	-3	-13	-6	101*	-28
CO[C@H]1CN(C)C(=O)c2ccc(NC(=O)Cc3ccccc3)cc2OC[C@@H](C)NC[C@@H]1C	-3	19	.	.	-6	.
O=C1CN(Cc2ccccc2)C[C@H]2[C@@H](c3ccc(-c4ccccc4F)cc3)[C@@H](CO)N12	-3	-3	.	.	-21	.
Cn1c(NC(=O)C[n+]2cc(-c3ccc(Cl)cc3)n3c2CCC3)cc(=O)n(C)c1=O	2	8	17	1	18	13
Cc1ccc(S(=O)(=O)N(C)C[C@H]2OCCCC[C@@H](C)Oc3ccc(NS(=O)(=O)c4ccc(Cl)cc4)cc3C(=O)N([C@H](C)CO)C[C@@H]2C)cc1	1	-1	.	.	11	.
CC(=O)/C=C/n1c(=S)oc2ccccc21	.	2	.	.	114*	.
Cc1nn(-c2ccccc2)c(Cl)c1/C=N/NC(=O)c1ccn[nH]1	-43	-45	50*	.	-70	-16
O=C(Nc1cc(C(=O)N2CCCC2)ccc1N1CCCC1)c1ccccc1F	.	.	11	51*	.	20
COCCN1Cc2cccc(C(=O)N3CCN(c4cc(C)ccc4C)CC3)c2C1=O	3	32	24	78*	4	6
CC1(C)N=C(N)N=C(N)N1c1cccc(CC(=O)Nc2ccccc2)c1	12	-27	7	-5	19	-11
COc1ccc(C(=O)O/N=C(\N)c2ccc(Br)cc2)cc1	-96	-95	-11	-39	-78	-30
O=C(c1ccncc1)N1C[C@H]2[C@@H](c3ccccc31)[C@H](CO)N2C(=O)c1ccncc1	1	-5	.	.	-2	.
Cc1ccccc1NC1=CC(=O)CC(C)(C)C1	.	-27	4	2	.	15
CO[C@H]1CN(C)C(=O)c2cc(NC(=O)c3cccc(F)c3)ccc2OC[C@@H](C)NC[C@@H]1C	-7	8	.	.	.	.
COc1cc(C(=O)Nc2scc(-c3ccc(Br)cc3)c2C(=O)O)cc(OC)c1OC	-87	-3	-7	1	15	72*
O=C(c1cccs1)N1CC=C(c2ccccc2)CC1	-36	-18	-6	73*	-48	-32
O=C(CN1C(=O)S/C(=C/c2cccnc2)C1=O)N1CCOCC1	2	-2	-28	1	22	-83
CCOCCCNC(=O)/C(C#N)=C/c1cc(OC)c(O)c([N+](=O)[O-])c1	1	34	35	-6	5	19
O=C1N(c2ccccc2)C[C@@H]2C[C@@H](c3cccs3)N3CCC[C@@]123	2	?	26	0	75*	1
CCn1c2ccccc2c2cc(/C=C(/C#N)C(N)=S)ccc21	18	31	1	85*	10	12
O=C(NCCc1c[nH]c2ccccc12)c1ccc([N+](=O)[O-])o1	14	13	39	-16	72*	-4
CC(=O)Nc1ccc(NC(=O)CCn2c(=S)oc3ccccc32)cc1	1	0	-1	1	1	-2
COc1ccc(S(=O)(=O)N2CCCCN3[C@H](C2)[C@H](c2ccc(C#CC(C)C)cc2)[C@@H]3CO)cc1	13	6	.	.	102*	.
SMILES	EWS-Fli block	LGR2 antag	TWEAK Fn14 block	LMP1 NFkB inh	PAX8 reporter	TROY NFkB inh
O=c1c(O)c(-c2ccc(O)c(O)c2)oc2cc(O)cc(O)c12	23	.	68*	90*	-47	32
C[C@@H]1CN([C@H](C)CO)S(=O)(=O)c2ccc(C#Cc3ccccc3F)cc2O[C@H]1CN(C)C(=O)Cc1ccccc1	10	11	.	.	?	.
Cc1cc2ncn(/N=C/c3ccc([N+](=O)[O-])s3)c2cc1C	.	2	0	-3	22	-1
O=S(=O)(Cc1cc(Cl)nc(-c2ccccc2)n1)c1ccccc1	.	-1	-25	-2	.	-9
COc1ccc(NC(=O)N(C)C[C@H]2OCCCC[C@@H](C)Oc3ccc(NC(=O)C4CCCCC4)cc3C(=O)N([C@H](C)CO)C[C@H]2C)cc1	5	4	.	.	.	.
C[C@H](CO)N1C[C@H](C)[C@@H](CN(C)Cc2ccc(C(=O)O)cc2)OCCCC[C@H](C)Oc2ccc(NC(=O)C3CCCCC3)cc2C1=O	2	2	.	.	2	.
C/C=C/c1ccc([C@@H]2[C@@H](CO)N3C(=O)CN(C(=O)c4cccc(F)c4)C[C@@H]23)cc1	.	1	.	.	.	.
COc1cc(/C=C2/SC(=S)NC2=O)ccc1OS(=O)(=O)c1ccc(C)cc1	.	.	40	1	.	59*
O=C(CCNS(=O)(=O)c1ccc2c(c1)CCC(=O)N2)Nc1ccc2c(c1)OCCO2	.	.	68*	6	-21	56*
O=C(Nc1ccc(F)cc1)c1ccccc1F	-65	-26	-19	-13	.	-50
Cc1ccc(OCC(=O)N2CCN(c3nnc(-c4ccccc4)c4ccccc34)CC2)cc1	.	.	-2	3	21	42
CS(=O)(=O)Nc1ccc2c(c1)[C@H]1C[C@H](CC(=O)NCc3ccccc3)O[C@H](CO)[C@H]1O2	-3	-8	4	-5	3	2
O=C1/C(=C/c2ccccc2)CCCc2ccccc21	.	.	-15	-4	-11	-26
COc1cc2cc(c1Cl)N(C)C(=O)CC(OC(=O)C(C)N(C)C(C)=O)C1(C)OC1C(C)C1CC(O)(NC(=O)O1)C(OC)C=CC=C(C)C2 (stereo not drawn)	28	5	-3	0	74*	6
C[C@H]1CN([C@@H](C)CO)C(=O)c2c(c3ccccc3n2C)-c2ccccc2CO[C@H]1CN(C)S(=O)(=O)c1ccc(C(F)(F)F)cc1	11	3	.	.	85*	.
C[C@H](CO)N1C[C@H](C)[C@@H](CN(C)Cc2ccc(Cl)c(Cl)c2)Oc2ccc(N(C)C)cc2C1=O	5	.	.	.	16	.
COc1ccc(S(=O)(=O)N(C)C[C@@H]2OCCCC[C@@H](C)Oc3ccc(NC(=O)NC4CCCCC4)cc3C(=O)N([C@H](C)CO)C[C@H]2C)cc1	-1	1	.	.	17	.
C[C@H]1CCCCO[C@H](CN(C)C(=O)c2ccncc2)[C@@H](C)CN([C@@H](C)CO)C(=O)c2cc(NC(=O)c3ccccc3)ccc2O1	.	-4	.	.	-2	.
CN(C)c1ccc(/C=C2\SC(=O)N(CCc3nnc(N)s3)C2=O)cc1	82*	89*	94*	73*	50	77*
CN(C(=O)c1ccc(S(=O)(=O)c2cccc(Cl)c2)c([N+](=O)[O-])c1)C1CCCCC1	.	?	92*	6	9	56*

Screening results (PubChem BioAssay)
